Most compounds without a hit are left out; they make up all but 20% or so of the library.
Shiga inhibitor: Shiga toxin inhibition | Vero cells, Shiga toxin protein synthesis inhibition reporter | inhibition, % at 38.7 µM | actives 9.2% (n = 290,000) | AID 2315; in the data active = inhibition mostly above about 28%, no sharp cut-off; inactive = mostly below about 43%; also: 0% is about no effect
Pf growth 96h: P. falciparum growth inhibition at 96 hour, primary screen for plastid delayed-death inhibitors; P. falciparum luciferase reporter growth, 96 h; Potency, µM (top dose mostly 28.7 µM), for inactives: at the top dose activity change, negative = inhibition, usual class: inhibitors; actives 6.9% (n = 320,000); also: potency is read from the fitted curve at half-maximal effect; % is scaled to controls: 0 for no effect and ±100 for the full control effect
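Cell-based qHTS: luciferase-tagged P. falciparum in erythrocytes (2% hematocrit, 0.05% parasitemia final) incubated with compounds for 96 hours, 37 C, 5% CO2; luciferase detection reagent then added and luminescence measured.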
CHX counter: affects cycloheximide protein synthesis inhibition readout, counter-screen; max response, %; actives 12% (n = 300,000); cell reporter, cycloheximide protein synthesis inhibition counterscreen; in the data active = max response mostly above about 13%, no sharp cut-off; inactive = mostly below about 14%; also: read at 38.3 µM for the half of the compounds with a filed dose; 0% is about no effect
HCMV antiviral: blocks human cytomegalovirus replication; HFF cells, HCMV-luciferase reporter, 72 h; stronger effect = lower value; activity change, negative = inhibition, % at 57.5 µM; actives 4.5% (n = 410,000); in the data active = activity change below about -60%; inconclusive = no clear call, values can overlap the other calls; inactive = above about -39%; also: % is scaled to controls: 0 for no effect and ±100 for the full control effect
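Two compound doses tested in HFFs infected with HCMV-luciferase, MOI 1 PFU/cell, 72 h at 37C. Lysate luminescence read with OneGlo; data normalized against buffer-only and 10uM Salinomycin inhibitor controls.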
Pf growth 48h: inhibits P. falciparum growth in the first generation, 48 h | P. falciparum luciferase growth in erythrocytes, 48 h | Potency, µM (top dose mostly 28.7 µM), without a hit: at the highest dose activity change, negative = inhibition, usual class: inhibitors | actives 5.9% (n = 310,000) | AID 504832; also: potency is read from the fitted curve at half-maximal effect; % is scaled to controls: 0 for no effect and ±100 for the full control effect
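A one-generation exposure of luciferase-tagged malaria parasites in RPMI 1640/Albumax erythrocyte culture, 37 C and 5% CO2. Inhibition is inferred from decreased luminescence after adding detection reagent.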
Numbers without * were called inactive; i = inactive; ? = inconclusive; / = no result given; ! = not confirmed by another sample; [ ] = dose if it differs, or a comment. Unless noted, calls follow the shape of the dose curve; as a rule, active = well fitted inhibition curve with a large enough effect; inconclusive = small, poorly fitted or top-dose-only effect, or another doubt; inactive = no such curve, though single readings can be large or run the other way.

SMILES | Shiga inhibitor | Pf growth 96h | CHX counter | HCMV antiviral | Pf growth 48h
O=C(NNc1c2ccccc2nc2ccccc12)c1ccc(O)cc1O | 17 | ? | 14 | -20 | ?
CC(=O)N1CCCc2cc(S(=O)(=O)N3CCCC(C(=O)Nc4ccc(C)c(C)c4)C3)ccc21 (stereo not drawn) | / | / | / | 15 | /
CSc1ccc(CNC(=O)Cn2nc(C)c3c(C)n(-c4ccc(C)cc4)nc3c2=O)cc1 | 8 | 2.6µM* | 1 | -13 | 32%
CN(C)c1ccc(SC#N)cc1 | -2 | 2.9µM* | 1 | -2 | 6.6µM*
Cc1nc2ncnn2c(N2CCN(c3cccc(C(F)(F)F)c3)CC2)c1C | -36 | 87% | -1 | -101* | ?
CC(C)[C@H](NC(=O)c1ccc(Cl)cc1)C(=O)OCC(=O)N1CCN(c2ccccc2)CC1 | / | / | / | -33 | /
COc1ccc(C(=O)NCCNc2ccc([N+](=O)[O-])cc2)cc1OC | -3 | 5.2µM* | -3 | -11 | -7%
O=C(NCc1ccccc1)c1ccc(CS(=O)(=O)c2ccccc2)o1 | -12 | 10µM* | -8 | -6 | /
COc1ccccc1OCCNC(=O)Cc1ccc(S(=O)(=O)N2CCOCC2)s1 | / | 14% | / | 4 | ?
C=CCNc1oc(COc2ccc(C)cc2)nc1C#N | 136* | 6.6µM* | 25* | 31 | /
COc1cc(C(=O)NC(=S)Nc2ccc3c(c2)C(=O)N(C)C3=O)cc(OC)c1OC | 7 | 6% | 0 | 13 | 47%
CC(C)C(=O)Nc1cccc(COc2ccc(CN(Cc3ccccc3)C(=O)OC(C)(C)C)cc2)c1 | / | / | / | -34 | /
COCCN1CN=C(Nc2nc3ccccc3o2)NC1 | 35 | 3% | 27* | 29 | 21%
CCOCCCn1c(SCc2nc3ccccc3s2)nc2ccccc2c1=O | 101* | ? | 87* | -78* | ?
COc1ccccc1CNc1nc(NC(C)C)nc2cc(-c3ccccc3)sc12 | / | / | / | -36 | /
CCCCCCC1CCC(C(=O)NC(CCSC)C(=O)NC(C(=O)OC)C(C)C)CC1 (stereo not drawn) | 12 | ? | 6 | -33 | /
COc1ccc(N2C(=O)C3CCCN3C2=O)cc1 (stereo not drawn) | -6 | 10% | 1 | 9 | /
CCCN(CCC)c1ncnc2c1cnn2-c1ccc(OC)cc1 | 66* | 17% | 30* | 0 | 131%
CCOC(=O)c1c(-c2ccc(OC)c(OC)c2)csc1NC(=O)c1ccc(C)cc1 | / | / | / | -6 | /
Cc1occc1C(=O)NNC(=O)Cc1ccccc1 | -9 | ? | 2 | 7 | 31%
COc1cc(N2CCCC2)ccc1C=O | -5 | ? | -4 | 8 | 16%
COc1ccc(CCNC(=O)c2ccc(Cl)c(S(=O)(=O)N(C)c3ccccc3)c2)cc1 | 8 | 10µM* | 5 | -68* | ?
CCN(CC)c1ccc(NC(=O)CN2CCN(c3ccccc3OC)CC2)cc1 | / | / | / | 7 | /
Cc1ccc(OCC(=O)NCCc2c[nH]c3ccccc23)cc1 | 18 | i | -5 | 10 | 21%
O=[N+]([O-])c1cccc(OCC(O)CN2CCN(S(=O)(=O)c3cc(Cl)ccc3Cl)CC2)c1 (stereo not drawn) | 28 | 10µM* | -3 | 0 | ?
SMILES | Shiga inhibitor | Pf growth 96h | CHX counter | HCMV antiviral | Pf growth 48h
Cc1ccc(S(=O)(=O)N/N=c2\oc3ccccc3cc2C(=O)Nc2cccc(C)c2)cc1 | 71* | 31% | 62* | / | -8%
C=CCCCCCCCCC(=O)NNC1CC(=O)N(c2ccccc2)C1=O (stereo not drawn) | -9 | 17% | 0 | 5 | 53%
C/C(=N\NC(=O)C1CCCC1)c1ccc(NC(=O)C(F)(F)F)cc1 | / | / | / | 12 | /
C/C(=N\NC(=O)c1ccc(CSc2nc(C)cc(C)n2)cc1)c1ccco1 | 5 | ? | -2 | -22 | ?
COc1ccc(NC(=O)Cc2csc(C)n2)cc1 | / | / | / | 6 | /
CC(=O)OC1CCC2(C)C(COc3ccc4ccc(=O)oc4c3)C(C)(O)CCC2C1(C)C (stereo not drawn) | -12 | 9.3µM* | -2 | 57 | ?
Cc1cc(C)[n+]2n1C(=O)C(c1ccccc1)=C2[O-] | 57 | 120% | 33*! | -31 | 72%
COc1ccc2c(Sc3ccccc3)c(C(=O)NCc3cccc(OC)c3OC)[nH]c2c1 | / | / | / | 23 | /
Cc1nn(-c2ccccc2)c2[nH]c(=O)c(CNc3ccc4c(c3)OCCO4)cc12 | 113* | 0%[5.75 µM] | 42* | -35 | 48%
Nc1ccc2nc(SCc3ccccc3F)sc2c1 | 87* | 234% | 71* | 49 | 224%
CCC(=O)NC(c1cccs1)c1cc([N+](=O)[O-])c2cccnc2c1O (stereo not drawn) | -11 | 23% | -3 | -81* | ?
Oc1ccc(Cl)cc1C1=Nc2ccccc2N=C(c2ccco2)C1 | 21 | 3% | -4 | 12 | ?
Nc1cc(C(=O)c2ccccc2)ccc1[N+](=O)[O-] | 5 | 19% | 15 | -35 | 18%
CCCCc1c(-c2ccccc2OC)ncn1CCc1ccccc1OC | / | / | / | -68* | /
O=C1c2ccccc2NC(c2ccccc2Br)N1CCCN1CCOCC1 (stereo not drawn) | 16 | 10µM* | 0 | -23 | ?
COC(=O)c1ccc(NC(=S)NC2CC3CCC2C3)cc1 (stereo not drawn) | 104* | 5% | 41* | ? | 19%
Cc1nnc(-c2ccccc2)[nH]c1=O | -7 | -68%[5.75 µM] | 6 | -3 | -32%[5.75 µM]
COc1ccc(COc2cc(-c3cccc(OC)c3)nc3ccc(NC(C)=O)cc23)cc1 | 36 | 28% | -4 | -19 | 18%
CC(C)c1ccc(NC(=S)N2CCN(Cc3ccccc3)CC2)cc1 | 36 | 19% | 12* | -40 | 10%
Cn1c(SCC(=O)c2ccccc2)nnc1-c1cnccn1 | 59 | 8.3µM* | 27* | 61 | 106%
O=c1[nH]c(Cc2ccccn2)nc2scc(-c3ccccc3Cl)c12 | -2 | ? | -3 | -83* | ?
CCn1nc(C)c(/C=C/C(=O)Nc2ccc(C)cc2C)c1C | -3 | ? | -2 | -73* | ?

Screening results (PubChem BioAssay)
